“And” between values parts separate entries of the source, which are not always exact repeats. Equal entries are not always repeated. The campaign covered roughly 16,000 compounds. About 4,000 (25%) were called active. About 26% were inconclusive and are not listed. Calls follow the shape of the dose curve; as a rule, active = well fitted curve in the direction sought with a large enough effect; inconclusive = small, poorly fitted or top-dose-only effect, or effect the other way; inactive = no such curve, though single readings can be large or run the other way. These entries were drawn from the full list.
% is scaled to controls: 0 for no effect and ±100 for the full control effect.

For this assay, the target named is Cytochrome P450 2C9 (Homo sapiens) (UniProt P11712). Nature of the assay: Cytochrome panel assay with activity outcomes. The settings on record: recombinant CYP, pro-luciferin dealkylation, luminescence, p450-cyp2c9; series mostly up to 57.1 µM; activity, negative = inhibition: at the top concentration.
Chain of Cytochrome P450 2C9 (Homo sapiens) (P11712 whole entry, looked up): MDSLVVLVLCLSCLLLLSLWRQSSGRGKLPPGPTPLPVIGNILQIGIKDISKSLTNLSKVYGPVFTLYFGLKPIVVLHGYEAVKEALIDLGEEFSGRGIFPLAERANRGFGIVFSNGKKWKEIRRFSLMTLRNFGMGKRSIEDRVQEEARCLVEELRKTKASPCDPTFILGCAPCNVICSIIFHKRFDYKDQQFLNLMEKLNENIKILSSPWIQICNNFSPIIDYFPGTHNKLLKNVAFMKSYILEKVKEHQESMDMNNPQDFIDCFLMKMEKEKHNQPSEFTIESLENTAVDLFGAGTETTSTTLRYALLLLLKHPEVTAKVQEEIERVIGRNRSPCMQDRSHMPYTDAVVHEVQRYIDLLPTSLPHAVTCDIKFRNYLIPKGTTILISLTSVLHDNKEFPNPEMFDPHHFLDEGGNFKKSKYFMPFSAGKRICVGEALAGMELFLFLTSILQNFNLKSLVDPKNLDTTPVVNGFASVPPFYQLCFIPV
`Cc1cnc(CNc2cc(-c3ccccc3CN(C)C)ncn2)cn1`: the “activity, negative = inhibition” value is 10.9% [at 2.29 µM] (inactive).

Regarding `COc1ccc(S(=O)(=O)N2CCC(NC(=O)Nc3ccc(C)cc3)CC2)cc1`, the “activity, negative = inhibition” value is -17.7% (inactive).

For the compound `COc1cc([C@H](O)C(=O)O)ccc1O`, the “activity, negative = inhibition” value is 13.8% (inactive).

`COC(=O)c1ccccc1NC(=O)c1cc2nc(C3CC3)cc(C(F)(F)F)n2n1`: the AC50 is 3.55 µM (active).

Turning to `O=C(O)C1=C/C(=C(/c2ccccc2)c2cc(C(=O)O)c(O)c3ccccc23)c2ccccc2C1=O`, the activity, negative = inhibition is 1.25% [at 11.4 µM] (inactive) and -1.88% [at 11.4 µM] (inactive).

As for `Cc1ccc2nc(-c3ccccc3)cc(C(=O)NCCCn3ccnc3)c2c1`, the AC50 was 0.1 µM (active).

As for `COc1cc(Cl)c(CC(=O)c2c[nH]c3ccccc23)cc1OC`, the activity, negative = inhibition is -14.5% [at 11.4 µM] (inactive).

On to `N[C@H](CCC(=O)NCS(=O)(=O)O)C(=O)O`, for which the “activity, negative = inhibition” value was -16.3% (inactive).

With `Nc1nc(N)c(CCCCc2ccccc2)c(N)n1`, the activity, negative = inhibition is 5.71% [at 11.4 µM] (inactive).

`O=C(Nc1cccc(NC(=O)c2ccc(-c3cccc(Br)c3)o2)c1)c1ccco1`: the AC50 is 5.01 µM (active).

For `CO[C@H]1COC(=O)[C@H](C)COC(=O)[C@@H](Cc2ccccc2)NC(=O)C/C=C\[C@H]1C`, the activity, negative = inhibition is -8.74% [at 11.4 µM] (inactive).

As for `Cc1cc(C)c(C#N)c(OCC(=O)c2ccc(Br)cc2)n1`, the half-maximal activity concentration (AC50) is 10 µM (active).

Consider `CN(C)CCNC(=O)C(C(=O)c1ccc(F)cc1)n1ccccc1=O` (configuration not stated), for which the “activity, negative = inhibition” value was -16.9% (inactive).

For `Cc1cc(=O)oc(C)c1C(=O)NCc1ccccc1`, the “activity, negative = inhibition” value was -11.3% (inactive).

As for `O=C1NC(=O)C(c2ccccc2[N+](=O)[O-])=C1Nc1ccc(O)c(Cl)c1`, the “activity, negative = inhibition” value was -11.5% (inactive).

On to `CCCCNC(=O)[C@@H]1Cc2ccccc2N1C(=O)[C@H](N)CC`, for which the “activity, negative = inhibition” value is 13.9% (inactive).

Turning to `O=C(c1cc2sccc2n1Cc1ccccc1)N1CCN(c2nc3ccccc3s2)CC1`, the AC50 was 2.82 µM (active).

Regarding `Cc1ccc(-c2cc(-c3nnc(SCC(=O)NC(C)C(C)C)n3N)c3ccccc3n2)cc1` (configuration not stated), the AC50 is 1.12 µM (active).

As for `Cc1ccc(-n2c(C)cc(C(=S)N3CCOCC3)c2C)cc1C`, the AC50 is 11.2 µM (active).

Turning to `Nc1nc(Br)c2c(F)cccc2c1-c1ccc(F)cc1`, the AC50 was 2.51 µM (active).

As to `O=C(NCc1ccccc1)c1cccc(COc2cccc(Cl)c2)c1`, the AC50 was 17.8 µM (active).

With `CNC(=O)c1nnn(Cc2ccccc2)c1NC(=O)C(F)(F)F`, the half-maximal activity concentration (AC50) is 12.6 µM (active).

For the compound `COc1ccc(C(=O)N2CC3(CC(c4cccc([N+](=O)[O-])c4)=NO3)C[C@H]2C(=O)NCC(N)=O)cc1` (some centres not stated), the “activity, negative = inhibition” value was -29.6% (inactive).

As for `Cc1cc(NC(=O)C2C3C(=O)N(Cc4ccc(Cl)cc4)C(C(=O)NC(C)(C)C)C34C=CC2(C)O4)no1` (configuration not stated), the “activity, negative = inhibition” value was -51.8% (inactive).

Regarding `Cc1ccc(C)c(S(=O)(=O)NC(CC(C)C)C(=O)O)c1` (configuration not stated), the “activity, negative = inhibition” value was 2.73% (inactive).

`Cc1ccccc1-c1nc(-c2ccc(NC(=O)c3cccs3)cc2)no1`: the AC50 is 12.6 µM (active).

For `Cc1ncn(-c2ccccc2O)c1C`, the activity, negative = inhibition was 9.91% [at 11.4 µM] (inactive).

In the case of `Cc1sc(NC(=O)C2CCCCC2C(=O)O)c(C(N)=O)c1C` (configuration not stated), the “activity, negative = inhibition” value is -26.8% (inactive).

For `CCCCOC(=S)NC(=O)c1sc2ccccc2c1Cl`, the AC50 was 0.282 µM (active).

Turning to `O=C(NNS(=O)(=O)c1ccc(Cl)cc1)C1CCN(Cc2ccccc2)CC1`, the “activity, negative = inhibition” value was -17.3% (inactive).

Turning to `CCn1c2ccccc2c2cc(N=C3SC(CC(=O)Nc4ccccc4)C(=O)N3C)ccc21` (configuration not stated), the AC50 was 0.126 µM (active).

Regarding `CN(C)C(=O)c1ccc(-c2nc(NCc3ccccc3)c3ccccc3n2)cc1`, the activity, negative = inhibition is -4.46% [at 2.29 µM] (inactive).

Take `COc1ccc(/C=N/NC(=O)c2ccn[nH]2)cc1COc1ccc(Cl)cc1`: the AC50 was 12.6 µM (active).

On to `c1nc(N2CCNCC2)c2cc(-c3ccc4c(c3)OCO4)ccc2n1`, for which the activity, negative = inhibition was 14.4% [at 2.29 µM] (inactive).

Consider `Cc1cc(C)c(-c2cc([C@H](C)O/N=C3/[C@H]4OC4[C@@H](O)[C@H]4[C@H]3CCn3c(=O)n(-c5ccccc5)c(=O)n34)on2)c(C)c1` (some centres not stated), for which the activity, negative = inhibition was -29.1% [at 11.4 µM] (inactive).

As for `O=S(=O)(c1cccc2cnccc12)N1CCNCC1`, the “activity, negative = inhibition” value was -17.9% (inactive).

In the case of `C[C@H](CN(C)C)C(=O)c1ccccc1C(=O)O`, the “activity, negative = inhibition” value is 4.19% [at 11.4 µM] (inactive).

As to `Nc1ccc(-c2sc(N)nc2-c2ccccc2)cc1`, the AC50 is 28.2 µM (active).

Turning to `CC(C)C(=O)N/N=C/c1ccc(OCc2ccccc2)cc1`, the “activity, negative = inhibition” value was -7.85% (inactive).

In the case of `O=C(Nc1cccc(F)c1)N1CC[C@@]2(CCCN(C(=O)c3cc(C(F)(F)F)cc(C(F)(F)F)c3)C2)C1`, the “activity, negative = inhibition” value is 6.64% (inactive).

For `O=C(O)C(Cc1cccs1)C(=O)O`, the activity, negative = inhibition was -6.54% [at 11.4 µM] (inactive).

Consider `Cc1ccccc1-c1nc(-n2ccnc2)c2ccccc2n1`, for which the activity, negative = inhibition was -7.55% [at 2.29 µM] (inactive).

Consider `CO[C@]1(NC(=O)Cc2cccs2)C(=O)N2C(C(=O)O)=C(COC(N)=O)CS[C@H]21`, for which the activity, negative = inhibition is 1.75% [at 25.6 µM] (inactive).

On to `COC(=O)c1ccccc1N/C=C1\CCc2c(c(C)nn2-c2ccccn2)C1=O`, for which the AC50 is 14.1 µM (active).

With `COc1ccc(C(=O)NNC(=O)Cc2ccc(-c3ccccc3)cc2)cc1OC`, the “activity, negative = inhibition” value is -6.38% (inactive).

As for `Cc1sc2nc(C3CC3)nc(SCC(=O)N3CC(=O)Nc4ccccc43)c2c1C`, the AC50 is 1 µM (active).

With `CC[N+](CC)(CC)CC`, the “activity, negative = inhibition” value was -7.63% (inactive).

As for `Cc1cnc(CNc2ccnc(-c3ccccc3C(F)(F)F)n2)cn1`, the activity, negative = inhibition is 8.33% [at 2.29 µM] (inactive).

In the case of `COc1cc(CC(=O)O)c(C(C)=O)cc1OC`, the “activity, negative = inhibition” value is 3.54% (inactive).

In the case of `CCN1CCCC1CNC(=O)C(=O)Nc1ccc(OC)cc1` (configuration not stated), the “activity, negative = inhibition” value is 3.7% (inactive).

`COc1ccc(-c2nc3cnc(N4CCNCC4)nc3n(CCc3ccccc3)c2=O)cc1`: the AC50 was 3.98 µM (active).

In the case of `CCC(C)NC(=O)C1CCCN(C(=O)NC2CCCCC2)C1` (configuration not stated), the AC50 was 20 µM (active).

`Cc1cccc(Nc2ccccc2C(=O)O)c1C`: the AC50 was 7.94 µM (active).

In the case of `O=C(O)CCC(=O)c1ccc(Cl)cc1`, the activity, negative = inhibition is 18.6% [at 11.4 µM] (inactive).

Regarding `CCOC(=O)CC(NC(=O)c1ccc(C)cc1)c1ccc(C)cc1` (configuration not stated), the AC50 is 15.8 µM (active).

In the case of `C(=Nc1cnc2ccccc2c1)c1ccc2ccccc2n1`, the activity, negative = inhibition is 3.29% [at 11.4 µM] (inactive).

Turning to `CC(C)NCC[C@@H](O)c1cc2ccccc2o1`, the activity, negative = inhibition is 17.2% [at 11.4 µM] (inactive).

Take `CN[C@@H]1[C@H](O[C@@H]2O[C@H](CO)[C@@H](N)[C@H](O)[C@@H]2O)O[C@H]2C[C@@H](N)[C@@H](O[C@H]3[C@@H](O)[C@H](O)[C@H](N)C[C@@H]3N)O[C@H]2[C@H]1O`: the activity, negative = inhibition was -2.58% [at 25.6 µM] (inactive).

Regarding `CC(C)C[C@H](NC(=O)[C@@H](O)[C@H](N)Cc1ccccc1)C(=O)O`, the “activity, negative = inhibition” value was 19.9% (inactive).

Take `CCOC(=O)N1CCN(C(=O)CCn2nc(-c3ccccc3)ccc2=O)CC1`: the “activity, negative = inhibition” value is -13.9% (inactive).

On to `O=c1c2ccc([N+](=O)[O-])c3cccc(c32)c2nc3ccccc3n12`, for which the “activity, negative = inhibition” value was -7.5% (inactive).

In the case of `Cn1cccc1C(=O)N1CCC[C@@]2(CCN(c3ccccn3)C2)C1`, the “activity, negative = inhibition” value is 3.61% (inactive).

As a reminder, the AC50 is the concentration at which the activity in the assay is half-maximal.

Source of the values: PubChem BioAssay AID1851 (National Center for Advancing Translational Sciences (NCATS), 2009).
